Test results from PubChem BioAssay (NCI).
Compounds without any hit were thinned out: in the full panel of roughly 83,000, 20% have a hit.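 96-well plates, one dose, 48 hours. Percent growth reported; active if below 10.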 Active and inactive are the calls of the source.

Legend:
Assay in all cases: NCI-60 one-dose screen, 48 h (100 = growth as untreated, 0 = no growth, -100 = all killed)
Conditions in all cases: 10 µM unless noted
RPMI-8226 leukemia = tested on: RPMI-8226 leukemia
OVCAR-8 ovarian = tested on: OVCAR-8 ovarian
OVCAR-5 ovarian = tested on: OVCAR-5 ovarian
OVCAR-4 ovarian = tested on: OVCAR-4 ovarian
SK-OV-3 ovarian = tested on: SK-OV-3 ovarian
IGROV1 ovarian = tested on: IGROV1 ovarian
OVCAR-3 ovarian = tested on: OVCAR-3 ovarian
HS 578T breast = tested on: HS 578T breast
NCI/ADR-RES ovarian = tested on: NCI/ADR-RES ovarian
T-47D breast = tested on: T-47D breast
SW-620 colon = tested on: SW-620 colon
MCF7 breast = tested on: MCF7 breast
HCT-116 colon = tested on: HCT-116 colon
HCC-2998 colon = tested on: HCC-2998 colon
KM12 colon = tested on: KM12 colon
MDA-MB-468 breast = tested on: MDA-MB-468 breast
MDA-MB-435 melanoma = tested on: MDA-MB-435 melanoma
BT-549 breast = tested on: BT-549 breast

Measured: growth

COc1ccc(C(=O)/C=C/c2cccc(Cl)c2)cc1S(N)(=O)=O
active: RPMI-8226 leukemia -5.22% | OVCAR-8 ovarian -70.3% | OVCAR-5 ovarian -17.8% | IGROV1 ovarian 6.51% | OVCAR-3 ovarian -58.8% | T-47D breast -53.8% | SW-620 colon -19.9% | MCF7 breast -67% | HCT-116 colon -64.2% | HCC-2998 colon 1.16% | KM12 colon -57.9% | MDA-MB-468 breast -53.8%
inactive: OVCAR-4 ovarian 46.4% | SK-OV-3 ovarian 49.8% | HS 578T breast 95.4% | NCI/ADR-RES ovarian 14.3%

N#Cc1c(NCc2ccccc2)n[nH]c1Nc1ccccc1
inactive: RPMI-8226 leukemia 37.3% | OVCAR-8 ovarian 61.1% | OVCAR-5 ovarian 84.4% | OVCAR-4 ovarian 52.9% | SK-OV-3 ovarian 68% | IGROV1 ovarian 89.6% | OVCAR-3 ovarian 66.8% | HS 578T breast 84.6% | NCI/ADR-RES ovarian 59.9% | T-47D breast 17.2% | MDA-MB-435 melanoma 56.6% | MCF7 breast 41.6% | HCT-116 colon 33.1% | HCC-2998 colon 99.7% | KM12 colon 55.7% | MDA-MB-468 breast 59.8%

NS(=O)(=O)c1ccc(-n2cc(-c3cccc(NC(=O)c4cc(N5CCOCC5)cc(C(F)(F)F)c4)c3)nn2)cc1
inactive: RPMI-8226 leukemia 98.8% | OVCAR-5 ovarian 108% | OVCAR-4 ovarian 48.3% | SK-OV-3 ovarian 31.2% | IGROV1 ovarian 72.9% | OVCAR-3 ovarian 69% | HS 578T breast 47.9% | NCI/ADR-RES ovarian 98.5% | T-47D breast 47% | MDA-MB-435 melanoma 85.9% | SW-620 colon 105% | MCF7 breast 72.9% | HCT-116 colon 87.2% | HCC-2998 colon 88.1% | KM12 colon 79% | MDA-MB-468 breast 69.4%
active: OVCAR-8 ovarian 5.31%

COc1cc(NC(=O)c2cccc(C3CCc4c(cc(OC)c(OC)c4OC)O3)c2)cc(OC)c1OC (configuration not stated)
inactive: RPMI-8226 leukemia 16.2% | OVCAR-5 ovarian 51.4% | OVCAR-4 ovarian 31.6% | IGROV1 ovarian 13.8% | NCI/ADR-RES ovarian 16.9% | T-47D breast 14.5% | SW-620 colon 46.1% | HCC-2998 colon 64.8%
active: OVCAR-8 ovarian 5.15% | OVCAR-3 ovarian 7.51% | HS 578T breast -8.84% | BT-549 breast -6.89% | MDA-MB-435 melanoma 2.46% | MCF7 breast 3.71% | HCT-116 colon 8.03% | KM12 colon 0.726%

Cc1ccc(-c2nnc3ccc(N/N=C/c4ccccc4)nn23)cc1
inactive: RPMI-8226 leukemia 80.6% | OVCAR-8 ovarian 87.1% | OVCAR-5 ovarian 107% | SK-OV-3 ovarian 100% | IGROV1 ovarian 98.9% | OVCAR-3 ovarian 30.3% | HS 578T breast 46.6% | NCI/ADR-RES ovarian 84.1% | T-47D breast 98.8% | MDA-MB-435 melanoma 76.1% | SW-620 colon 90.6% | MCF7 breast 47.9% | HCT-116 colon 99.5% | HCC-2998 colon 111% | KM12 colon 57.2% | MDA-MB-468 breast 91.4%

COc1ccc(C(=O)/C=C/c2ccc(Cl)c(Cl)c2)cc1S(N)(=O)=O
active: RPMI-8226 leukemia -6.75% | OVCAR-8 ovarian -45.3% | OVCAR-3 ovarian -23.5% | T-47D breast -54.7% | SW-620 colon -48.8% | MCF7 breast -48.7% | HCT-116 colon -96.2% | HCC-2998 colon -74.1% | KM12 colon -46.7% | MDA-MB-468 breast -19.4%
inactive: OVCAR-5 ovarian 10.7% | OVCAR-4 ovarian 34.6% | SK-OV-3 ovarian 52.5% | IGROV1 ovarian 11.1% | HS 578T breast 86.9% | NCI/ADR-RES ovarian 14.8%

COc1ccc(C(=O)/C=C/c2ccccc2Br)cc1S(N)(=O)=O
active: RPMI-8226 leukemia -9.4% | OVCAR-8 ovarian -64.5% | OVCAR-5 ovarian -6.5% | OVCAR-3 ovarian -56.5% | T-47D breast -5.31% | SW-620 colon -45.7% | MCF7 breast -70.5% | HCT-116 colon -97% | HCC-2998 colon -65.6% | KM12 colon -71% | MDA-MB-468 breast -60.3%
inactive: SK-OV-3 ovarian 69.8% | IGROV1 ovarian 38.5% | HS 578T breast 47% | NCI/ADR-RES ovarian 16.1% | MDA-MB-435 melanoma 23.4%

O=C(NNc1nc2cc(C(F)(F)F)ccc2n2cccc12)c1cnccn1
inactive: HS 578T breast 16.3%
active: RPMI-8226 leukemia 1.97% | OVCAR-8 ovarian -77.2% | OVCAR-5 ovarian -59.2% | OVCAR-4 ovarian -43.9% | SK-OV-3 ovarian -88.2% | IGROV1 ovarian -16.3% | OVCAR-3 ovarian -47.7% | NCI/ADR-RES ovarian -12% | T-47D breast -74% | MDA-MB-435 melanoma -56.1% | SW-620 colon -26.4% | MCF7 breast -62.4% | HCT-116 colon -94.6% | HCC-2998 colon -72.2% | KM12 colon -55% | MDA-MB-468 breast -47.7%

Cc1cc(C)n(-c2ccc3nnc(-c4ccccc4)n3n2)n1
inactive: RPMI-8226 leukemia 119% | OVCAR-8 ovarian 96.9% | OVCAR-5 ovarian 128% | OVCAR-4 ovarian 92.9% | SK-OV-3 ovarian 128% | IGROV1 ovarian 111% | OVCAR-3 ovarian 91.6% | HS 578T breast 117% | T-47D breast 95.5% | MDA-MB-435 melanoma 106% | MCF7 breast 89.9% | HCT-116 colon 106% | HCC-2998 colon 103% | KM12 colon 97.4% | MDA-MB-468 breast 97%

C[C@H]1CN(C(=O)c2ccc3c(NNC(=O)c4ccncn4)nc4cc(F)c(F)cc4n23)CCN1
inactive: RPMI-8226 leukemia 23.6% | OVCAR-8 ovarian 17.2% | OVCAR-5 ovarian 50.4% | OVCAR-4 ovarian 34.7% | SK-OV-3 ovarian 43.7% | IGROV1 ovarian 33% | OVCAR-3 ovarian 58.2% | HS 578T breast 59.6% | T-47D breast 21.3% | MDA-MB-435 melanoma 37.4% | SW-620 colon 38% | MCF7 breast 17.4% | HCT-116 colon 21.7% | HCC-2998 colon 61.7% | KM12 colon 37%
active: MDA-MB-468 breast 7.53%

CC(=O)NNc1ccc2nnc(-c3ccccc3)n2n1
inactive: RPMI-8226 leukemia 115% | OVCAR-8 ovarian 100% | OVCAR-5 ovarian 113% | OVCAR-4 ovarian 109% | SK-OV-3 ovarian 110% | IGROV1 ovarian 108% | OVCAR-3 ovarian 95.4% | HS 578T breast 100% | NCI/ADR-RES ovarian 104% | T-47D breast 105% | SW-620 colon 90.6% | MCF7 breast 94.8% | HCT-116 colon 107% | HCC-2998 colon 100% | KM12 colon 104% | MDA-MB-468 breast 101%

COc1ccccc1/C=C/C(=O)c1ccc(OC)c(S(N)(=O)=O)c1
inactive: OVCAR-5 ovarian 12.4% | OVCAR-4 ovarian 42.9% | IGROV1 ovarian 38.9% | HS 578T breast 60.4% | NCI/ADR-RES ovarian 22.9% | T-47D breast 17% | MDA-MB-435 melanoma 27.2% | SW-620 colon 20.5% | HCC-2998 colon 29.5% | MDA-MB-468 breast 20.7%
active: RPMI-8226 leukemia 4.34% | OVCAR-8 ovarian -9.18% | OVCAR-3 ovarian 7.84% | MCF7 breast 8.25% | HCT-116 colon 5% | KM12 colon 6.73%

COc1ccc(-c2nnc3ccc(N/N=C/c4ccc(O)cc4)nn23)cc1
inactive: RPMI-8226 leukemia 13.1% | OVCAR-8 ovarian 45.4% | OVCAR-5 ovarian 88.9% | OVCAR-4 ovarian 47.9% | SK-OV-3 ovarian 104% | IGROV1 ovarian 39.3% | OVCAR-3 ovarian 37.6% | HS 578T breast 46.8% | NCI/ADR-RES ovarian 26% | T-47D breast 45.4% | MDA-MB-435 melanoma 45.8% | SW-620 colon 67.1% | MCF7 breast 13.2% | HCT-116 colon 27.3% | HCC-2998 colon 14.9% | KM12 colon 28.5% | MDA-MB-468 breast 48.2%

O=C(NNc1nc2cc(F)ccc2n2c(CN3CC4CNCC4C3)ccc12)c1ccncn1 (configuration not stated)
active: MDA-MB-468 breast -3.86%
inactive: RPMI-8226 leukemia 21.6% | OVCAR-8 ovarian 13% | OVCAR-5 ovarian 34.8% | OVCAR-4 ovarian 28.6% | SK-OV-3 ovarian 31.5% | IGROV1 ovarian 22.1% | OVCAR-3 ovarian 43.1% | HS 578T breast 45.3% | NCI/ADR-RES ovarian 59.8% | T-47D breast 12.4% | MDA-MB-435 melanoma 32.1% | SW-620 colon 31.3% | MCF7 breast 14.7% | HCT-116 colon 14.7% | HCC-2998 colon 56.7% | KM12 colon 27.9%
